Assay outcomes: PubChem, National Center for Advancing Translational Sciences (NCATS)
Sampled rows, rich in hits. Any-hit rate of the full collection: about 19%.
HT1080NT lethal: kills 2HG-producing HT-1080-NT fibrosarcoma cells; HT-1080-NT fibrosarcoma viability, CellTiter-Glo ATP luminescence, 48 h; Potency, µM (doses to about 46.1 µM), inactives show at the top dose activity, negative = less viability, most hits filed as cytotoxic; 360,000 compounds, 1.6% hits; AID 686970;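 also: NT is the 2HG producing partner of a matched IDH1 knockdown line; potency is read from the fitted curve at half-maximal effect; 0% = DMSO-treated cells and -100% = media-only wells without cells; nearly all actives have a fitted effect of over 55% in size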
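Viability by CellTiter-Glo luminescence after 48 h compound exposure at 37C of HT-1080-NT cells (750/well, RPMI, 5% FBS). % activity scaled between DMSO wells and medium-only wells, then curve-fitted and categorized by curve class.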
IL-1B inflam inh: inflammasome signaling inhibition, IL-1 beta readout | activity change, % at 57.5 µM | 360,000 compounds, 4.7% hits | THP-1 LPS/ATP IL-1B secretion, AlphaLISA, 16 h; active compounds read low; in the data active = activity change below about -50%; inconclusive = mostly about -30% to -49%
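THP-1 cells pretreated 1 hr with compounds (up to 57.5 uM final), then stimulated with LPS (250 ng/mL final) plus ATP (1.25 mM final); secreted IL-1B measured by AlphaLISA after 16 hr, decreased signal indicating inhibition.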
TDP1 cell noCPT: qHTS for Inhibitors of human tyrosyl-DNA phosphodiesterase 1 (TDP1): qHTS in cells in absence of CPT. 420,000 compounds, 15% hits. DT40 Tdp1-/- hTDP1 cells, no CPT, ATP luminescence, 48 h. Potency, µM (top dose mostly 46.2 µM), for the others: at the highest dose activity change, negative = growth inhibition, usual class: inhibitors; also: potency is read from the fitted curve at half-maximal effect; nearly all actives have a fitted effect of over 55% in size
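Cells were dispensed at 400 per well, compounds added by pin tool, plates incubated ≥48 hr at 37 °C, then CellTiter-Glo added for 30 min at room temperature before luminescence reading. Line: DT40 Tdp1-/- complemented with hTDP1; camptothecin omitted.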
HT1080 IDH1KD tx: kills HT-1080 cells with IDH1 knockdown; Potency, µM (titrated, usually from 46.1 µM), inactives show at the top dose activity, negative = toxicity, hits mostly cytotoxic; HT-1080 IDH1 knockdown viability, ATP luminescence, 48 h; 360,000 compounds, 2% hits;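 also: potency is read from the fitted curve at half-maximal effect; 0% = DMSO wells and -100% = cell-free medium wells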
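Knockdown cells (IDH1KD HT-1080) received compounds 2 h after plating at 750 cells/well and were kept 48 h at 37 °C in 5% FBS RPMI. A CellTiter-Glo luminescence read gave % activity for curve fitting.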
TDP1 cell CPT: DT40-hTDP1 cell growth loss with CPT; chicken DT40 Tdp1-/-;hTDP1 cells + 20 nM CPT, ATP luminescence, 48 h; Potency, µM (top dose mostly 46.2 µM), for the others: at the top dose activity change, negative = growth inhibition, actives largely listed as inhibitors; 420,000 compounds, 12% hits; also: potency is read from the fitted curve at half-maximal effect; nearly all actives have a fitted effect of over 55% in size
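Chicken DT40 Tdp1-/- cells stably complemented with human TDP1 were seeded at 400 cells/well in medium containing 20 nM camptothecin, exposed to pin-transferred compounds, and grown at 37 °C for at least 48 hr. Viability was read as ATP luminescence.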
Starred values were filed as active, the others as inactive; ? = inconclusive; . = no result given; [ ] = remark or other dose. Unless noted, calls follow the shape of the dose curve; as a rule, active = well fitted curve in the direction sought with a large enough effect; inconclusive = small, poorly fitted or top-dose-only effect, or another doubt; inactive = no such curve, though single readings can be large; an effect the other way counts as inactive or inconclusive. Unless noted, % is scaled to controls: 0 for no effect and ±100 for the full control effect.

SMILES	HT1080NT lethal	IL-1B inflam inh	TDP1 cell noCPT	HT1080 IDH1KD tx	TDP1 cell CPT
CCOc1ccc(NC(=O)Cn2c(=O)n(CCCCC(=O)NCc3ccc4c(c3)OCO4)c(=O)c3ccccc32)cc1	.	.	-24%	.	?
CC(C)N(C(=O)[C@H]1CC(CC(=O)NCC23CC4CC(CC(C4)C2)C3)C(=O)N2CCc3c([nH]c4ccccc34)[C@]12C)C(C)C (stereo not given in full)	-4%	-55*	23µM*	2%	13µM*
COc1ccc(Cn2ccnc2SCC(=O)Nc2ccccc2F)cc1	-1%	-2	-12%	0%	-16%
CCCCn1c(SCC#N)nc2ccccc2c1=O	.	.	?	.	7%
NC(=O)c1ccc(NC(=O)COC(=O)CC2Sc3ccccc3NC2=O)cc1 (stereo not given)	1%	36	-20%	6%	3%
O=C(Nc1ccc(F)cc1)Nc1ccc2snnc2c1	.	.	6.5µM*	.	3.7µM*
Cc1nn(S(=O)(=O)c2ccc(F)cc2)c(C)c1S(=O)(=O)N1CCOCC1	13%	20	9%	2%	-1%
O=C(Nc1ncccn1)c1ccc([N+](=O)[O-])o1	?	-90*	?	?	?
Cc1cc(S(=O)(=O)N2CCCOC2CNC(=O)C(=O)NCc2cccs2)ccc1F (stereo not given)	-1%	-3	?	1%	?
O=C(Cn1cnc([N+](=O)[O-])n1)NCCO	3%	8	-10%	10%	15%
CC1=C(c2ccc(C)cc2)S(=O)(=O)N=C1N1CCN(c2ccccc2)CC1	.	.	-13%	.	-12%
COc1ccc(-c2ccc3c(c2)O[C@@H](CN(C)C(=O)c2ccccc2F)[C@@H](C)CN([C@@H](C)CO)S3(=O)=O)cc1	4%	-8	?	-3%	?
CCN(CC(=O)NCc1cccs1)C(=O)c1ccc(S(=O)(=O)Nc2ccccc2Cl)cc1	2%	-4	-2%	2%	-5%
CCCCSc1cc(C)nc(N)n1	2%	-12	1%	7%	-3%
Cc1onc(-c2c(F)cccc2Cl)c1C(=O)N(C)C1CCCCC1	12%	36	?	21%	?
Cc1cccc(C)c1NS(=O)(=O)c1ccc(-c2cnc(C3CC3)o2)cc1	0.082µM*	50	0.12µM*	0.16µM*	0.0058µM*
COc1ccccc1C(=O)N1CCN(c2cccc(C(F)(F)F)c2)CC1	15µM*	-2	12µM*	9.2µM*	10µM*
CNc1c2cccc(C)c2nc2c(C(=O)NCCN(C)C)cccc12	?	-117*	0.18µM*	7.3µM*	0.18µM*
O=C(c1cccc(F)c1F)N1CCOc2ccc(CN3CCC(Oc4cccnc4)CC3)cc2C1	.	.	?	.	-14%[9.04 µM]
CC1=C(C(=O)OCc2ccccc2)C(c2ccc3ccccc3c2)NC(=O)N1CCCC(=O)O (stereo not given)	-11%	23	-27%	-17%	1%
COc1ccc([C@H]2N[C@]3(CCCN(Cc4ccccc4)C3=O)[C@H]3C(=O)N(C)C(=O)[C@@H]23)cc1	9%	-9	-21%	6%	-14%
Cc1ccc(-n2c(SCC(=O)O)nc3sc4c(c3c2=O)CCCC4)cc1	-8%	0	9%	-14%	9%
O=C(CCc1nc2cccnc2n1Cc1cccs1)Nc1cccc(Cl)c1	.	.	?	.	16µM*
CC1CCN(C(=O)C2CCN(C(=O)c3cc4sccc4n3Cc3ccc(F)cc3)CC2)CC1	?	-16	18µM*	?	21µM*
COC(=O)c1cc(NC(=O)c2ccc3c(c2)NC(=O)c2ccccc2S3)cc(C(=O)OC)c1	.	.	6.5µM*	.	4.6µM*
SMILES	HT1080NT lethal	IL-1B inflam inh	TDP1 cell noCPT	HT1080 IDH1KD tx	TDP1 cell CPT
Cc1nc(SCC(=O)N2c3ccccc3NC(=O)CC2C)c2c(C)c(C)sc2n1 (stereo not given)	-12%	-18	?	-17%	?
Cc1nc2c(ccc3nc(NC(=O)C(c4ccccc4)c4ccccc4)sc32)s1	2%	1	7.3µM*	-5%	7.3µM*
O=C(OCc1cc(=O)n2nc(C3CC3)sc2n1)c1cccc(NC(=O)c2ccccc2Cl)c1	.	.	21µM*	.	21µM*
O=C(CSc1ccccc1C(=O)NCc1ccccc1)NC1CCCCCCC1	5%	-101*	?	1%	?
O=C(CNC(=O)c1cccc(F)c1)N/N=C/c1ccc([N+](=O)[O-])s1	-29%	34	5.8µM*	-21%	18µM*
COc1ccccc1N1CCN(CCCCNC(=O)c2ccc3ccccc3c2)CC1	?	0	21µM*	?	?
O=c1[nH]cnc2c1cnn2Cc1ccccc1	-2%	3	0%	2%	-23%
COc1ccc(CCNc2nc(SCc3cccc(F)c3)nc3ccccc23)cc1OC	.	.	?	.	16µM*
N=c1c(C(=O)NCC2CCCO2)cc2c(=O)n3ccccc3nc2n1Cc1ccc(Cl)cc1 (stereo not given)	-5%	-12	16µM*	7%	10µM*
NS(=O)(=O)c1ccc(CNC(=O)/C=C/c2cccc([N+](=O)[O-])c2)cc1	23%	9	-28%	17%	-2%
CCCN(CCC)C(=O)Cn1c(=O)n(-c2ccc(OC)cc2OC)c(=O)c2c3c(sc21)CCC3	.	.	?	.	-3%
COc1ccccc1C(CC(=O)c1ccccc1)CC(=O)c1ccccc1	-13%	?	?	-11%	-79%
COc1ccc(-c2ccc(N(C)C)cc2)cc1[C@H]1[C@@H]2C=CCC[C@@]2(C)C(=O)N1Cc1ccccc1	?	-24	21µM*	?	29µM*
O=C(Oc1ccccc1C(=O)Nc1ccccc1)c1ccccc1Br	?	?	21µM*	7.3µM*	18µM*
CCCSC1=NC2(CCN(C(=O)NC3CCCCC3)CC2)N=C1c1ccc(OC)cc1	.	.	23µM*	.	23µM*
Cc1ccc(Cn2nc(C)c(NC(=O)c3cc(-c4ccc5c(c4)OCO5)on3)c2C)cc1	8.9µM*	3	?	?	16µM*
Cc1ccc(-c2nn(CC(=O)NCc3cc(-c4nn(C)c(=O)c5ccccc45)ccc3C)c(=O)c3ccccc23)cc1	?	38	13µM*	?	15µM*
COc1ccc(C(=O)NCC(=O)OCCOc2ccc(Cl)cc2)cc1OC	-3%	-56*	-13%	1%	0%
COc1ccc(C(=O)Nc2ccc(N3CCCC3)cc2)cc1	-3%	-12	?	0%	-13%
CCOc1ccc(N(C(=O)c2snc(C(N)=O)c2N)C(C(=O)NCC2CCCO2)c2ccc(C)o2)cc1 (stereo not given)	6%	-27	?	-13%	18µM*
Cc1[nH]ccc(=O)c1Cc1c(Cl)cccc1Cl	5%	25	2%	4%	26%
O=C(c1ccc([N+](=O)[O-])cc1)N1CCN(c2cccc3[nH]ccc23)CC1	3%	-7	?	2%	-24%
COc1ccc(C)cc1NC(=O)c1ccccc1NS(=O)(=O)c1ccc(Cl)s1	?	?	6.5µM*	16µM*	8.2µM*
